# Source: ChEMBL document CHEMBL3988442, “University of Dundee, Small-Polar-MMV Screening Library” (2021)
# For some of these results: Results with a measured potency or affinity are listed apart.
# Key:
# Design in all cases: scale not given: direction of the effect not stated beside the values
# [1] = target: Protein translocase subunit SecA (Escherichia coli (strain K12)) (UniProt P10408); experiment: Assay to Identify E. coli SecA ATPase Inhibitors; type: functional; details: 30 µM
# [2] = target: T1, Ubiquitin-activating enzyme e1, putative (Leishmania donovani (strain BPK282A1)) (UniProt E9BSI1); experiment: Leishmania donovani Ubiquitin Activating Enzyme (LdE1); type: functional; details: 30 µM
# T1 sequence (whole entry): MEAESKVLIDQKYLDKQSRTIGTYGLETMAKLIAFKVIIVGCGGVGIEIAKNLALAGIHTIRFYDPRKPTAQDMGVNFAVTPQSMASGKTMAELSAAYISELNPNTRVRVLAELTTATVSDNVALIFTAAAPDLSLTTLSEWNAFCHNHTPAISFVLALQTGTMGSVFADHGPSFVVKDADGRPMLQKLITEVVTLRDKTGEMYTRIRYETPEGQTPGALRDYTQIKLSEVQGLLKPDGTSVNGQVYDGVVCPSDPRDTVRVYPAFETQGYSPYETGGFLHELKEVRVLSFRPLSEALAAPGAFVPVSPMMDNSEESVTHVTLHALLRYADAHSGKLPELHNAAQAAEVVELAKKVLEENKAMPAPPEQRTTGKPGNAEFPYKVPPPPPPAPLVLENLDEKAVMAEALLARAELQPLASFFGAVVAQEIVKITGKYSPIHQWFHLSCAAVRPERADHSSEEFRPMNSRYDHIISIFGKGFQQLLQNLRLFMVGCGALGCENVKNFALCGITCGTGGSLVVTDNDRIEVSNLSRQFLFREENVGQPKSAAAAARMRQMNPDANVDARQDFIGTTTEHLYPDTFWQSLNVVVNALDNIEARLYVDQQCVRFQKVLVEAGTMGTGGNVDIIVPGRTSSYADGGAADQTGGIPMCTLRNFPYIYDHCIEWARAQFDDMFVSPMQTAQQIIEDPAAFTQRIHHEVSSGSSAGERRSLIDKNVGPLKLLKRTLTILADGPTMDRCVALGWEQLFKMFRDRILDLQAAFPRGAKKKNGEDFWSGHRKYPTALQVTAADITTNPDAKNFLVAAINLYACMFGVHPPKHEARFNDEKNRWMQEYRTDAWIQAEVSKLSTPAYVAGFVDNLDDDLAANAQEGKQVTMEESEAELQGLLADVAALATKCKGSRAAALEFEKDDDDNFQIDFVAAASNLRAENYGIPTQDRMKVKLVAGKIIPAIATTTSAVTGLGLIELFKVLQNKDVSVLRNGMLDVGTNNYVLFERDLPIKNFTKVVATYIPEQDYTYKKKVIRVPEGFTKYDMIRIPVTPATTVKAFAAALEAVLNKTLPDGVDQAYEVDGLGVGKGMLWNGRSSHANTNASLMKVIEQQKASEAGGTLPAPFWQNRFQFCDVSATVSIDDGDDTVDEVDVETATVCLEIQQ
# [3] = target: AMP-activated protein kinase, AMPK (Homo sapiens) (UniProt P54646+O43741+P54619+Q9UGJ0+Q9Y478+Q13131+Q9UGI9); experiment: AMP-dependent Kinase enzyme assay. An in vitro enzyme assay that detects ADP turnover that is directly proportional to AMPK activity. This uses naive AMPK that is activated during the assay with MK-8722; type: functional; details: 30 µM
# [4] = target: Sialic acid-binding Ig-like lectin 9 (Homo sapiens) (UniProt Q9Y336); experiment: Hs-Siglec9 ALPHAscreen SOP 20170721; details: 10 µM
# Trypanosoma cruzi = experiment: Trypanosoma cruzi phosphomannomutase and mannose-1-phosphate guanylyltransferase assay; type: functional; details: 10 µM
# [5] = target: T2, Arginase-2, mitochondrial (Homo sapiens) (UniProt P78540); experiment: in vitro enzyme assay to detect the production of urea directly proportional to the activity of Arginase II; type: functional; details: 33.3 µM; note: in the data most compounds retested in dose-response had high values
# T2 sequence (whole entry): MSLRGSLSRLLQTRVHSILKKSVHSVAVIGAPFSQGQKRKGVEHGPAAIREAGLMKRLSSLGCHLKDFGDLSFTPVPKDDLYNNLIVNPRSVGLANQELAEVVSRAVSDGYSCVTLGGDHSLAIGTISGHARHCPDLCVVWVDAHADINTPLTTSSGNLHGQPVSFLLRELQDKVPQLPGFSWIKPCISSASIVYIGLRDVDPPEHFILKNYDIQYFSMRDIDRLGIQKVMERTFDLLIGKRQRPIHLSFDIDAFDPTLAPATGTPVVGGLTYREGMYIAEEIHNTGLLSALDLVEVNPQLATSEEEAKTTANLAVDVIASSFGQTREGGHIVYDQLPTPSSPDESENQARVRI
# [6] = target: T3, Proteasome subunit beta (Trypanosoma cruzi) (UniProt O96673); experiment: Trypanosoma cruzi proteasome chymotrypsin-like activity (TcProtChymo) assay.; note: in the data most compounds retested in dose-response had high values; type: functional; details: 9.37 µM
# T3 sequence (whole entry): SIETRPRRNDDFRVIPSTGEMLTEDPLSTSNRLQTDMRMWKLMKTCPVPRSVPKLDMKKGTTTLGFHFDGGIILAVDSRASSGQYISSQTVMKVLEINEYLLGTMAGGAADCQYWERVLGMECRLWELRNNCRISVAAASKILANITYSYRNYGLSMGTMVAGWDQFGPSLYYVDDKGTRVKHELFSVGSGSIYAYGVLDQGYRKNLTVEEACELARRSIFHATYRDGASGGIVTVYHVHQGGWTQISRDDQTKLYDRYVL
# Homo sapiens = species on record: Homo sapiens; experiment: To identify inhibition of the IFN signalling (Jak-Stat) pathway via expression of an eGFP reporter gene under the control of an IFN-stimulated response element (ISRE) containing MxA promoter.; type: functional; details: 30 µM
# [7] = target: T4, Tyrosyl-tRNA synthetase, putative (Trypanosoma cruzi (strain CL Brener)) (UniProt Q4DSP6); experiment: Trypanosoma cruzi tyrosyl tRNA synthetase (TcYRS) _High Tyrosine SOP; type: functional; details: 30 µM; note: in the data most compounds retested in dose-response had high values
# T4 sequence (whole entry): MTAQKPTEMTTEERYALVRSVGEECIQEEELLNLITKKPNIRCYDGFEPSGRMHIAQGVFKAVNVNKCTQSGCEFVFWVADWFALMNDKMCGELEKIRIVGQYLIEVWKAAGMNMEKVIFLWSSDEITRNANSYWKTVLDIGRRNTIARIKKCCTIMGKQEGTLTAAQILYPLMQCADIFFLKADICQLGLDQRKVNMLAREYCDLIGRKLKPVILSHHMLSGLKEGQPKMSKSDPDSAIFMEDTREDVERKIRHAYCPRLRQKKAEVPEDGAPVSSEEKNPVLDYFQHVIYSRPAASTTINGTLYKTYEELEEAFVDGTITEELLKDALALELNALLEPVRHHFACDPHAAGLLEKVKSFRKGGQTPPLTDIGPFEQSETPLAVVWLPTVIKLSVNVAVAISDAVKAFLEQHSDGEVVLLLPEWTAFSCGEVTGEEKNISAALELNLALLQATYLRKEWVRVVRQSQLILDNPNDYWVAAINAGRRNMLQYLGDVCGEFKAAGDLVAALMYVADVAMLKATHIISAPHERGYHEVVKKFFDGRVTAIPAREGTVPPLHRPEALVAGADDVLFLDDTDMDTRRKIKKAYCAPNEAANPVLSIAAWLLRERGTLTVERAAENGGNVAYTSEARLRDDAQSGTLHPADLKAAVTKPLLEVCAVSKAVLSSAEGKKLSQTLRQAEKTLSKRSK
# [8] = target: T4, Tyrosyl-tRNA synthetase, putative (Trypanosoma cruzi (strain CL Brener)); experiment: Trypanosoma cruzi tyrosyl tRNA synthetase (TcYRS) SOP; type: functional; details: 30 µM
# [9] = target: Chromo domain-containing protein 1 (Saccharomyces cerevisiae (strain ATCC 204508 / S288c) (Baker's yeast)) (UniProt P32657); experiment: ScCHD-1 Enzyme Inhibition Assay; type: functional; details: 30 µM; note: in the data most compounds retested in dose-response had high values
# Chromo domain-containing protein 1 (Saccharomyces cerevisiae (strain ATCC 204508 / S288c) (Baker's yeast)), sequence (P32657 whole entry, the tested form may be a part): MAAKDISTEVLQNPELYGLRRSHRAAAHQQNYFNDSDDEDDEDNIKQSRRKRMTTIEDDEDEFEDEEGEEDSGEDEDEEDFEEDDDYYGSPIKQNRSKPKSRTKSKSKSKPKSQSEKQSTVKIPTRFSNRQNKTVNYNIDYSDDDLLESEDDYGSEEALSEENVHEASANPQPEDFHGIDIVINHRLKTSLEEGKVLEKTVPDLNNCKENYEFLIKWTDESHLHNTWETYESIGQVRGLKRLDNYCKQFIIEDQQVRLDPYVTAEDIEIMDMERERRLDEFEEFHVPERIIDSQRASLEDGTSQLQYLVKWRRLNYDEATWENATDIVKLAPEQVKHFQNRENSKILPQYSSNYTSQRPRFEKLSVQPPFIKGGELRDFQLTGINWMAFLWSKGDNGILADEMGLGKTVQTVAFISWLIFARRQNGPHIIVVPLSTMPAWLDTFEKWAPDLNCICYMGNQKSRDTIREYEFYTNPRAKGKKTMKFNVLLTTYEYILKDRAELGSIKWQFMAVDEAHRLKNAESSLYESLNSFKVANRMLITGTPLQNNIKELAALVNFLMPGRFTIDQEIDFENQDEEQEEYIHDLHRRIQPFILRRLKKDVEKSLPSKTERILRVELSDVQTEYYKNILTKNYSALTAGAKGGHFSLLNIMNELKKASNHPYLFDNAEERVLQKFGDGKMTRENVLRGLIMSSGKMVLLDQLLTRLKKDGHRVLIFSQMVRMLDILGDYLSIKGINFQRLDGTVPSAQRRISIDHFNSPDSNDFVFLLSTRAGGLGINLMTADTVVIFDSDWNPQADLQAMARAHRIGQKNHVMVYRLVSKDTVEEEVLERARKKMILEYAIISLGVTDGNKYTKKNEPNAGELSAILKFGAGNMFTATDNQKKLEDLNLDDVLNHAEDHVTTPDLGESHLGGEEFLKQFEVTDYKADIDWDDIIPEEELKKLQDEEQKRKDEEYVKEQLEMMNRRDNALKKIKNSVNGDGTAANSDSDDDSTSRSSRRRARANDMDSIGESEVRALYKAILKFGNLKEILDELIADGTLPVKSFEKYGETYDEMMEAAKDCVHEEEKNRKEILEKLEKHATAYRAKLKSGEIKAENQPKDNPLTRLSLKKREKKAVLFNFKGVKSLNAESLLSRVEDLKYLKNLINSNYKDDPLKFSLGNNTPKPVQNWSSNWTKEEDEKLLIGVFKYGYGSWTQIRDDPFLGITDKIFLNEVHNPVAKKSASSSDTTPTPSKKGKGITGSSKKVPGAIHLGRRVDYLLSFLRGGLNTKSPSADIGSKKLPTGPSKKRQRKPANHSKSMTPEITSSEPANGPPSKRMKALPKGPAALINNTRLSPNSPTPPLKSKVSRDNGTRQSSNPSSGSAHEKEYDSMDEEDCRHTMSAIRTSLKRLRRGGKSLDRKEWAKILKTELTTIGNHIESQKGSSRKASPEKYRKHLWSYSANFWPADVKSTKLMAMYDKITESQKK
# Sialic acid-binding Ig-like lectin 9 (Homo sapiens), sequence (Q9Y336 whole entry): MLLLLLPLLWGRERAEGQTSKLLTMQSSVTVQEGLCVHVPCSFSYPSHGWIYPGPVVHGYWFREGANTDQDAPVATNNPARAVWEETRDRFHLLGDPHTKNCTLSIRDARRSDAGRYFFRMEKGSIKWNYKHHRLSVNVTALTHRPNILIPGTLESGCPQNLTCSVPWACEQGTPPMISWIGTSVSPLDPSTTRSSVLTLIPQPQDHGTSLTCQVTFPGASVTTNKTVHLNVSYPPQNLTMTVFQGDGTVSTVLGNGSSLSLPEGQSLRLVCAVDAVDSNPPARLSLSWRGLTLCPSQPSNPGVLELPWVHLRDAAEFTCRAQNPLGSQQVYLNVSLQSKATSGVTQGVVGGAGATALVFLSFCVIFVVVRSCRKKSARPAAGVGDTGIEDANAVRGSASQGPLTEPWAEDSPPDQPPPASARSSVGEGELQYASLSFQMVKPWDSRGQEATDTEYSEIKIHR
# Protein translocase subunit SecA (Escherichia coli (strain K12)), sequence (P10408 whole entry): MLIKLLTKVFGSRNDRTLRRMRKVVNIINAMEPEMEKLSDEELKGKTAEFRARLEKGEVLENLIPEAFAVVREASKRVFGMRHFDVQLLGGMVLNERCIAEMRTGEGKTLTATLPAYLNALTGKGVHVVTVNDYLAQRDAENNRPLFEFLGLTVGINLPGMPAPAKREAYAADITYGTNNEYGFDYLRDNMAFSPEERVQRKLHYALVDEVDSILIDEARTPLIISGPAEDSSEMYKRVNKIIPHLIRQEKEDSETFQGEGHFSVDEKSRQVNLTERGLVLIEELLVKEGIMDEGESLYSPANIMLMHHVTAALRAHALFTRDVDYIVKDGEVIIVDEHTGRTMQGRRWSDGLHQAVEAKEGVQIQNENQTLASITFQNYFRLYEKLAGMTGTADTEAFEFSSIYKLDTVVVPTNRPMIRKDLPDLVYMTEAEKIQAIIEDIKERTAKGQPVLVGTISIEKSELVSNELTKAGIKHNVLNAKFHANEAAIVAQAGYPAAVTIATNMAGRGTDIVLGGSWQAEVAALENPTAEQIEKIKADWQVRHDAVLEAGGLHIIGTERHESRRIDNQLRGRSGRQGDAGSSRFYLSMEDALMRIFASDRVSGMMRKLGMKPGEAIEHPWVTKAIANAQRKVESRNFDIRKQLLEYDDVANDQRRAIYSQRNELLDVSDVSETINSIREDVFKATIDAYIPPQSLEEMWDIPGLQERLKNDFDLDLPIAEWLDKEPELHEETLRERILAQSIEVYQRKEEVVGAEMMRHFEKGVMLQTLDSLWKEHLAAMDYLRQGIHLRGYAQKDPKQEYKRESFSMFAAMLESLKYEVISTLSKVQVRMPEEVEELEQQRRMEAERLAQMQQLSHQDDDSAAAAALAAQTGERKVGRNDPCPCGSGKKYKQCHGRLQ
Structure (SMILES),Percent Effect [1],Percent Effect [2],Percent Effect [3],Percent Effect [4],Percent Effect (Trypanosoma cruzi),Percent Effect [5],Percent Effect [6],Percent Effect (Homo sapiens),Percent Effect [7],Percent Effect [8],Percent Effect [9]
CC(C)C(C(=O)N1CCN(Cc2ccncc2)CC1)n1cncn1 (configuration not stated),-4.08%,7.79%,4.2%,5.43%,0.0983%,-11%,3.83%,-1.24%,3.23%,11.1%,2.61%
Cc1cc(-c2cnn(CCNC(=O)C3CCCO3)c2C2CC2)on1 (configuration not stated),-5.64%,4.05%,12%,8.12%,5.34%,0.232%,3.59%,0.87%,2.15%,11.7%,0.889%
O=C(N[C@@H]1CN(Cc2ccc3c(c2)OCO3)[C@@H]2CCCO[C@@H]21)C1CC1,-7.03%,0%,-0.94%,0.764%,-5.99%,-55%,13.2%,4.07%,1.04%,-60%,-2.23%
Cc1nc(CN2CCCN(C(=O)C(C)OCC3CC3)CC2)cs1 (configuration not stated),-1.24%,3.8%,0.098%,0.839%,3.38%,0.215%,10.6%,4.67%,3.12%,2.53%,-18.2%
Cc1nc(C)n(CC2CCCN(CCc3ccncc3)C2)n1 (configuration not stated),-3.33%,16.4%,0.226%,18.2%,2.35%,1.36%,15.6%,-0.0927%,7.53%,17.5%,-9.61%
CC(=O)Nc1nc(C(=O)NC(C)c2ccc3c(c2)OCCO3)cs1 (configuration not stated),-5.25%,18.2%,6.51%,-11.3%,5%,-4%,8.97%,14.6%,3.81%,21.2%,-21.9%
COc1cccc(CN2CCCCCC2c2cccc(C)c2)c1O (configuration not stated),-3.46%,-2.6%,18.9%,-5.45%,-3.25%,-3.23%,24%,21.6%,-5.29%,-3.85%,-9.17%
CC[C@@]1(O)CCN(C(=O)c2ccsc2)C[C@H]1O,-3.94%,4.17%,-1.21%,-6.46%,-2.82%,3.09%,12.3%,-3.4%,4.21%,5.13%,0.37%
CC(C)(C)c1ncc2c(n1)CN(C(=O)c1ccncc1)C2,-2.88%,5.48%,-0.32%,6.45%,-3.57%,-3.19%,17.7%,-6.92%,9.38%,16.1%,-0.422%
COc1cnc(C2(O)CCN(C(=O)c3ccncc3)CC2)c(OC)n1,-4.14%,4.05%,8.66%,2.87%,2.77%,-1.16%,3.74%,8.85%,2.15%,9.09%,-11.8%
Cc1nc(CN2CCCC2c2nc(C(C)C)no2)cs1 (configuration not stated),-3.44%,18.1%,-18.2%,15.3%,3.79%,5.3%,9.47%,-11.9%,5.26%,12.8%,-5.13%
CCCS(=O)(=O)N1CCOCC2(CCN(c3ccccn3)C2)C1 (configuration not stated),-1.74%,1.33%,-1.28%,4.69%,-6.88%,1.58%,3.88%,3.94%,-3.17%,5.13%,-4.27%
O=C(N[C@@H]1CCNC[C@H]1O)c1ccc(F)c(Cl)c1,-3.79%,5.41%,0.871%,3.76%,-3.09%,-1.43%,1.21%,-2.61%,3.7%,9.76%,-2.77%
CC(C)(C)C(=O)NCCC(=O)NC(C)(C)c1ccc2c(c1)OCCO2,-1.46%,-5.48%,12.2%,-1.99%,-0.783%,5%,4.44%,-3.61%,2.15%,5%,1.77%
Cc1cc(CNCc2c(C)nn(C)c2N2CCOCC2)no1,-3.31%,10.5%,-9.93%,7.93%,7.14%,3.06%,3.68%,-11.7%,3.43%,19.5%,-11%
c1cnn(Cc2cn3c(n2)CN(Cc2nccs2)CC3)c1,-2.43%,-36.4%,-0.581%,-1.53%,5.23%,5.81%,12.2%,4.15%,9.52%,26.9%,-6.74%
c1ccc2c(N3CCCC3Cn3cccn3)ncnc2c1 (configuration not stated),-2.93%,21.6%,-4.33%,6.84%,2.88%,2.77%,10.2%,50.9%,6.93%,28.1%,-8.26%
